Measured values published in ChEMBL document CHEMBL3988442, “University of Dundee, Small-Polar-MMV Screening Library” (2021).

These compounds were tested against T1, Aspartate--tRNA(Asp/Asn) ligase (Mycobacterium tuberculosis (strain ATCC 25618 / H37Rv)) (UniProt P9WFW3) (assay: Assay for Asp RNA synthetase-1 from Mycobacterium tuberculosis). Details: 30 µM.
T1 sequence (whole entry): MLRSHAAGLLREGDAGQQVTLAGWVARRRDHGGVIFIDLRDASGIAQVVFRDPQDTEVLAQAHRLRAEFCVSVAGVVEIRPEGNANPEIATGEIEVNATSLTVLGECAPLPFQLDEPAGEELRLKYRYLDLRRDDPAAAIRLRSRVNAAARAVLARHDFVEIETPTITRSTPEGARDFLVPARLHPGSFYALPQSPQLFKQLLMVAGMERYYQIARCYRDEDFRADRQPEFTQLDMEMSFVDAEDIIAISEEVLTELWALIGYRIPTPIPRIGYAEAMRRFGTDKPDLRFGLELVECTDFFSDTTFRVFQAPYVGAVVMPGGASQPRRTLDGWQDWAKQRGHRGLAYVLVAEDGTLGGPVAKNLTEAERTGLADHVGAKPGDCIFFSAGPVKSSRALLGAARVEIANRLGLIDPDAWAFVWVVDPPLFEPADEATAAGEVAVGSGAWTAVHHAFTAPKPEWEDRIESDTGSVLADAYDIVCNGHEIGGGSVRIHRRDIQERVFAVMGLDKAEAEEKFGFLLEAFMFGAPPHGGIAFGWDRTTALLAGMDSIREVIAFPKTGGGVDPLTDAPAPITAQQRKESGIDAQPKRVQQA
Assay type: functional
Set-up: scale not given: direction of the effect not stated beside the values

Row | Structure (SMILES) | Percent Effect [%]
1 | O=C(CC1CCCC1)NCCn1ccc(-c2ccccn2)n1 | -4.3
2 | Cn1ncc2c(=O)[nH]c(CN3CCC(Cc4ccccc4)CC3)nc21 | -5.37
3 | Cc1ccc(CCC(=O)N2CCCC(n3cncn3)C2)c(C)c1 (stereo not given) | -4.98
4 | CN1C(=O)CC(c2cnn(C)c2)C12CCN(C(=O)C1CC=CC1)CC2 (stereo not given) | -2.73
5 | CN1CCN(C(=O)c2nc3c(o2)CN(C(=O)c2cccnc2)C3)CC1 | 2.23
6 | Cc1cc(CN2CCCC2c2noc(C)n2)no1 (stereo not given) | -5.01
7 | O=C1N(c2ccccc2)Cc2nc(=O)[nH]n21 | -0.29
8 | Cc1cc(C)n(C2CCCN(C(=O)C3=NN(C)C(=O)CC3)C2)n1 (stereo not given) | 0.706
9 | Cc1[nH]c2ccccc2c1-c1ccnc(NC[C@H](O)CO)n1 | 0.691
10 | CC(C)c1nc2n(n1)CC(NCc1ncc(-c3ccccc3)o1)CC2 (stereo not given) | -5.88
11 | Cc1cc2n(n1)CC(CNCc1ccc(-n3cccn3)nc1)CN2 (stereo not given) | -2.59
12 | c1ccc(OCC2CC3(CCN(c4ncccn4)CC3)CO2)nc1 (stereo not given) | 4.62
13 | CCc1ncc2c(n1)CN(Cc1nc(-c3ccsc3)no1)CC2 | -0.759
14 | Cc1cc(CN(C)C(=O)NC(C)c2nncn2C)no1 (stereo not given) | -3.43
15 | CN(CC(=O)N1CCC(C(O)c2ccccc2)CC1)c1cnccn1 (stereo not given) | -0.321
16 | CC(=O)N1CCCC1c1nnc2n1CCCCC2 (stereo not given) | -0.915
17 | Cn1cc(N2CCC(NC(=O)c3c(F)cccc3F)C2=O)cn1 (stereo not given) | 0.409
18 | CN(C)c1ccc(CC(=O)N[C@@H]2CCNC[C@H]2O)cc1 | 3.77
19 | COc1ccc(OC)c(C2C3=C(COC3=O)Nc3[nH]nc(C)c32)c1 (stereo not given) | -2.76
20 | CC(=O)Nc1nc(C(=O)Nc2ccc(N3CCCCC3)nc2)cs1 | 1.12

Row | Structure (SMILES) | Percent Effect [%]
21 | CC(C)n1ncc2cc(NC(=O)N3CCC(N4CCCC4)C3)cnc21 (stereo not given) | -5.1
22 | CC(C)n1c(=O)nc2n1C(=O)N(c1ccccc1)C2 | 2.04
23 | COc1cc(C)c(S(=O)(=O)NCc2cccnc2N(C)C)c(C)c1 | 2.73
24 | CC(O)CN1CCN(C(=O)c2cccc(CC#N)c2)CC1 (stereo not given) | 2.73
25 | COc1cc(N2CC[C@H](O)[C@@H]2Cc2cnn(C)c2)ncn1 | -4.05
26 | CCOc1ccccc1C(CC(=O)Nc1ccccc1F)NC(C)=O (stereo not given) | -4.12
27 | O=C(NCCc1c[nH]cn1)c1ccc2c(c1)C(=O)N(C1CC1)C2=O | -1.45
28 | Nc1nc(CN2CCOC(Cn3cncn3)C2)nc2ccccc12 (stereo not given) | -1.84
29 | Cc1nn(-c2ccccc2)c(C)c1CNC1CCc2ncnn2C1 (stereo not given) | -2.94
30 | CC(C)c1ccc(OCCC(=O)N2CCC(CC(N)=O)CC2)cc1 | -0.478
31 | Cc1ccc(N2CCCC(NCc3cscn3)C2)nn1 (stereo not given) | 10.3
32 | CCc1nc(C2CCCN(C(=O)c3cccc4cn[nH]c34)C2)no1 (stereo not given) | 4.75
33 | O=C(C1CCOCC1)N1C[C@@H]2C[C@@H](c3nc(C4CC4)cs3)O[C@@H]2C1 | 2.07
34 | CNC(=O)c1cccc(NC(=O)Cn2nc(-c3cccs3)oc2=O)c1 | -8.92
35 | Cc1cc(CNc2cc(Cl)ccc2OCCS(C)(=O)=O)no1 | -2.26
36 | Cn1cc(Cl)cc1C(=O)N1CCN(Cc2ccsc2)CC1 | -1.54
37 | CCn1cc(CN2CC3CCCN3C[C@H]2C)c(C)n1 (stereo not given in full) | 1.26
38 | O=C(c1ccnnc1)N1C[C@@H]2CC[C@H](Oc3cccc(F)c3)[C@@H]2C1 | 3.77
39 | CC(C)CC1SCC(=O)Nc2c1cnn2-c1ccc(F)cc1 (stereo not given) | -3.46
40 | O=S(=O)(N1CCCC1)N1CCCCC1CCc1ccccc1 (stereo not given) | 1.42

These compounds were tested against Shiga toxin 2 (Escherichia coli O157:H7) (UniProt P09385+P09386) (assay: E. coli 0.157:H7 Shiga Toxin SOP - stx2 screening assay). Details: 30 µM.
Assay type: functional
Set-up: scale not given: direction of the effect not stated beside the values

Row | Structure (SMILES) | Percent Effect [%]
41 | O=C(CC1CCCC1)NCCn1ccc(-c2ccccn2)n1 | -5.4
42 | Cn1ncc2c(=O)[nH]c(CN3CCC(Cc4ccccc4)CC3)nc21 | 0.0557
43 | Cc1ccc(CCC(=O)N2CCCC(n3cncn3)C2)c(C)c1 (stereo not given) | 10.1
44 | CN1C(=O)CC(c2cnn(C)c2)C12CCN(C(=O)C1CC=CC1)CC2 (stereo not given) | -0.198
45 | CN1CCN(C(=O)c2nc3c(o2)CN(C(=O)c2cccnc2)C3)CC1 | -53.6
46 | Cc1cc(CN2CCCC2c2noc(C)n2)no1 (stereo not given) | -5.29
47 | O=C1N(c2ccccc2)Cc2nc(=O)[nH]n21 | -29.1
48 | Cc1cc(C)n(C2CCCN(C(=O)C3=NN(C)C(=O)CC3)C2)n1 (stereo not given) | 17.2
49 | Cc1[nH]c2ccccc2c1-c1ccnc(NC[C@H](O)CO)n1 | -30.4
50 | CC(C)c1nc2n(n1)CC(NCc1ncc(-c3ccccc3)o1)CC2 (stereo not given) | -9.35
51 | Cc1cc2n(n1)CC(CNCc1ccc(-n3cccn3)nc1)CN2 (stereo not given) | 3.5
52 | c1ccc(OCC2CC3(CCN(c4ncccn4)CC3)CO2)nc1 (stereo not given) | -0.916
53 | CCc1ncc2c(n1)CN(Cc1nc(-c3ccsc3)no1)CC2 | 13.8
54 | Cc1cc(CN(C)C(=O)NC(C)c2nncn2C)no1 (stereo not given) | 6.65
55 | CN(CC(=O)N1CCC(C(O)c2ccccc2)CC1)c1cnccn1 (stereo not given) | -9.59
56 | CC(=O)N1CCCC1c1nnc2n1CCCCC2 (stereo not given) | 0.261
57 | Cn1cc(N2CCC(NC(=O)c3c(F)cccc3F)C2=O)cn1 (stereo not given) | -11.8
58 | CN(C)c1ccc(CC(=O)N[C@@H]2CCNC[C@H]2O)cc1 | 1.28
59 | COc1ccc(OC)c(C2C3=C(COC3=O)Nc3[nH]nc(C)c32)c1 (stereo not given) | -22.3
60 | CC(=O)Nc1nc(C(=O)Nc2ccc(N3CCCCC3)nc2)cs1 | -46.3

Row | Structure (SMILES) | Percent Effect [%]
61 | CC(C)n1ncc2cc(NC(=O)N3CCC(N4CCCC4)C3)cnc21 (stereo not given) | -51.5
62 | CC(C)n1c(=O)nc2n1C(=O)N(c1ccccc1)C2 | 0.0543
63 | COc1cc(C)c(S(=O)(=O)NCc2cccnc2N(C)C)c(C)c1 | -18.1
64 | CC(O)CN1CCN(C(=O)c2cccc(CC#N)c2)CC1 (stereo not given) | -54.8
65 | COc1cc(N2CC[C@H](O)[C@@H]2Cc2cnn(C)c2)ncn1 | -1.67
66 | CCOc1ccccc1C(CC(=O)Nc1ccccc1F)NC(C)=O (stereo not given) | 31.5
67 | O=C(NCCc1c[nH]cn1)c1ccc2c(c1)C(=O)N(C1CC1)C2=O | -47.1
68 | Nc1nc(CN2CCOC(Cn3cncn3)C2)nc2ccccc12 (stereo not given) | 5.62
69 | Cc1nn(-c2ccccc2)c(C)c1CNC1CCc2ncnn2C1 (stereo not given) | 4.77
70 | CC(C)c1ccc(OCCC(=O)N2CCC(CC(N)=O)CC2)cc1 | 29.9
71 | Cc1ccc(N2CCCC(NCc3cscn3)C2)nn1 (stereo not given) | 15.1
72 | CCc1nc(C2CCCN(C(=O)c3cccc4cn[nH]c34)C2)no1 (stereo not given) | 29.8
73 | O=C(C1CCOCC1)N1C[C@@H]2C[C@@H](c3nc(C4CC4)cs3)O[C@@H]2C1 | 17.3
74 | CNC(=O)c1cccc(NC(=O)Cn2nc(-c3cccs3)oc2=O)c1 | -55.6
75 | Cc1cc(CNc2cc(Cl)ccc2OCCS(C)(=O)=O)no1 | -0.408
76 | Cn1cc(Cl)cc1C(=O)N1CCN(Cc2ccsc2)CC1 | 15.6
77 | CCn1cc(CN2CC3CCCN3C[C@H]2C)c(C)n1 (stereo not given in full) | -7.87
78 | O=C(c1ccnnc1)N1C[C@@H]2CC[C@H](Oc3cccc(F)c3)[C@@H]2C1 | -5.52
79 | CC(C)CC1SCC(=O)Nc2c1cnn2-c1ccc(F)cc1 (stereo not given) | 0.343
80 | O=S(=O)(N1CCCC1)N1CCCCC1CCc1ccccc1 (stereo not given) | 10.8
